Sm TGR inh: S. mansoni TGR enzyme inhibition; 360,000 compounds, 3% hits; AID 485364; Q962Y6; Potency, µM (doses to about 114 µM), for inactives: at the highest dose activity change, negative = inhibition, usual class: inhibitors; purified TGR, DTNB reduction, TNB absorbance 405 nm; note: potency is the fitted concentration of half-maximal effect; % is set by controls: 0 for no effect and ±100 for the full control effect; nearly all actives have a fitted effect of over 60% in size
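First, TGR (20 nM dispensed) and NADPH were mixed with compound. Second, a 15 min room-temperature incubation followed. Third, further NADPH and then DTNB were added to start the reaction. Finally, TNB absorbance was monitored kinetically.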
SARS PLpro yeast: blocks SARS-CoV papain-like protease in a yeast assay; 330,000 compounds, 0.19% hits; Potency, µM (doses to about 32.9 µM), inactives show at the highest dose activity, positive = growth rescue, actives largely listed as activators; S. cerevisiae expressing SARS-CoV PLpro, growth rescue; calls by dose curve; note: potency is the fitted concentration of half-maximal effect; 0% is about no effect; nearly all actives have a fitted effect of over 55% in size
Pf growth 48h: inhibits P. falciparum growth in the first generation, 48 h; P. falciparum luciferase growth in erythrocytes, 48 h; Potency, µM (top dose mostly 28.7 µM), without a hit: top-dose activity change, negative = inhibition, most hits filed as inhibitors; 310,000 compounds, 5.9% hits; note: potency is the fitted concentration of half-maximal effect; % is set by controls: 0 for no effect and ±100 for the full control effect
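First compound was added to culture medium, then infected red cells at 0.1% parasitemia and 2% hematocrit (final). After incubation at 37 C under 5% CO2, luciferase detection reagent was dispensed and light output recorded.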
Pf growth 96h: inhibits malaria parasite growth, 96 h; P. falciparum luciferase reporter growth, 96 h; Potency, µM (series often up to 28.7 µM), for the others: at the highest dose activity change, negative = inhibition, usual class: inhibitors; 320,000 compounds, 6.9% hits; note: potency is the fitted concentration of half-maximal effect; % is set by controls: 0 for no effect and ±100 for the full control effect
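Parasite growth measured via integrated firefly luciferase reporter in P. falciparum. Infected erythrocytes at 2% hematocrit, 0.05% parasitemia final were treated 96 hours at 37 C under 5% CO2, and luminescence was read.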
HCV inhibitor: HCV inhibition; Huh7.5.1 HCVcc-Cre infection, luciferase reporter, 44 h; Potency, µM (doses to about 41.8 µM), inactives show at the highest dose activity change, negative = inhibition, hits mostly inhibitors; 340,000 compounds, 3.4% hits; note: potency is the fitted concentration of half-maximal effect; % is set by controls: 0 for no effect and ±100 for the full control effect
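Cells seeded at 1,000/well and cultured 4 h, then compounds added followed by HCVcc-Cre virus (~0.5 moi). After 44 h further culture, luciferase substrate was added, plates held 15 min at room temperature, and luminescence read for 15 sec.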
HCMV inh: blocks human cytomegalovirus replication; HFF cells, HCMV-luciferase reporter, 72 h; active compounds read low; activity change, negative = inhibition, % at 57.5 µM; 410,000 compounds, 4.5% hits; in the data active = activity change below about -60%; inconclusive = no clear call, values can overlap the other calls; inactive = above about -39%; note: % is set by controls: 0 for no effect and ±100 for the full control effect
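Human foreskin fibroblasts infected with luciferase-reporter HCMV at MOI 1 PFU/cell, compounds at two doses. Luciferase measured 72 h post infection; normalized to buffer-only basal and Salinomycin (10uM) controls.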
An asterisk follows results filed as active; ? = inconclusive; / = not tested or not shown; ! = a repeat was not active; [ ] = remark or other dose. Shown are actives, neighbours in structure and some others; about 15% of the full set was active somewhere. Unless noted, calls come from the whole dose curve; as a rule, active = well fitted curve in the direction sought with a large enough effect; inconclusive = small, poorly fitted or top-dose-only effect, or another doubt; inactive = no such curve, though single readings can be large; an effect the other way counts as inactive or inconclusive.

SMILES	Sm TGR inh	SARS PLpro yeast	Pf growth 48h	Pf growth 96h	HCV inhibitor	HCMV inh
O=C(c1ccsc1)N1CCCC(N2CCN(c3cccc(C(F)(F)F)c3)CC2)C1 (stereo unspecified)	-15%	-2%	0%	-9%	-7%	1
CCc1ccc2[nH]c3nc(SCc4nnc(-c5ccccc5)o4)nnc3c2c1	11%	4%	10%	?	21%	-28
O=C(C1Cc2ccccc2CN1C(=O)c1ccccc1)N1CCN(c2ccccc2)CC1 (stereo unspecified)	-13%	-1%	?	4.1µM*	-1%	0
O=C(NCc1ccncc1)C1CCCCC1	7%	1%	-6%	/	?	54
CCCC(=O)NC(c1ccccc1Cl)c1c(O)ccc2ccccc12 (stereo unspecified)	-21%	7%	10µM*	22%	-22%	-16
COc1cc2[nH]c(=S)nc(NCC3CCCO3)c2cc1OC (stereo unspecified)	-1%	3%	?	-2%	8%	25
O=C(NCc1ccccc1)c1ccc2c(c1)sc1nc(-c3ccc(F)cc3)cn12	4%	/	/	/	/	/
COC(=O)c1ccc(CS(=O)(=O)c2ccc(F)cc2)o1	22µM*	-4%	-5%	5.2µM*	6%	-19
COc1ccc(C2C(C#N)=C(N)N(N(C)C)C3=C2C(=O)CCC3)cc1 (stereo unspecified)	0%	0%	-1%	2.3µM*	4%	?
NC(c1csc(Nc2cc(NCCCO)ncn2)n1)c1ccccc1Cl (stereo unspecified)	/	/	/	/	/	-25
COc1ccc(-c2csc(NC(=O)c3cccc(S(=O)(=O)N4CCN(C)CC4)c3)n2)cc1	38%	-2%	?	12µM*	?	27
Cc1cc(C)cc(NC(=S)N2CCC(c3nc4ccccc4s3)CC2)c1	15%	23%	28%	50%	-2%	-85*
Fc1ccc(CNC(=S)NC2CCCC2)cc1	7%	?	3%	4%	14%	?
CCOc1c(C(N)=O)c(-c2ccccc2)c2c(=O)[nH]c3ccccc3n12	7%	-4%	-17%	?	-12%	-60*
CCC(=O)N1CCc2cc(S(=O)(=O)N3CCc4ccccc4C3)ccc21	5%	-1%	/	0%	20%	?
O=C(c1ccc([N+](=O)[O-])cc1)N(Cc1ccccc1)Cc1ccccc1	/	/	/	/	?	5
Cc1c(Cl)cccc1N=c1c([N+](=O)[O-])nn(-c2ccccc2)n1O	-11%	4%	/	?	?	87
Cc1c(C(=O)N2CCc3ccccc3C2)oc2ccc(S(=O)(=O)N3CCCCCC3)cc12	-1%	7%	?	?	8.9µM*	-32
COc1cc(NC(=O)c2ccc(Cl)cc2Cl)ccc1-c1cc2ccccc2oc1=O	-1%	4%	-1%	-17%	-5%	-91*
CCN1C(=S)SC(=O)C1=C1C=C(C)N(CCOC)C(C)=C1	0%	0%	238%	?	/	/
CN(C)S(=O)(=O)N1CCC(Oc2cccc(C(=O)NC3CCCCC3)c2)CC1	-26%	14%	-17%	6%	5.6µM*	?
COc1ccc(OC)c(C(=O)C(=O)c2cc(OC)ccc2OC)c1	/	/	/	/	?	-2
COc1ccc(C(=O)NC(=S)Nc2ccc(CN3CCOCC3)cc2)cc1Cl	14µM*	5%	?	?	9%	?
Cc1ccc(S(=O)(=O)N2CCCC2)cc1C(=O)NCCOc1ccccc1	-3%	2%	?	-7%	-8%	-7
Cc1cc(C)c(NC(=O)CN(C)S(=O)(=O)c2ccc3c(c2)CCC(=O)N3)c(C)c1	10%	/	/	/	/	0
O=c1cc(CN2CCN(Cc3ccccc3)CC2)c2cc3c(cc2o1)CCC3	35µM*	-1%	?	-16%	?	16
O=C(C[C@H]1C[C@H](C(=O)N2CCCCC2)[C@@]2(CCc3ccccc3)c3[nH]c4cc(-c5ccco5)ccc4c3CCN2C1=O)NCCN1CCOCC1	/	7%	/	/	?	-101*

Bioassay records: PubChem BioAssay, National Center for Advancing Translational Sciences (NCATS)
